Inconclusive results are not listed. Calls of active or inactive are those of the source. Unless noted, calls follow the shape of the dose curve; as a rule, active = well fitted curve in the direction sought with a large enough effect in the repeat runs; inconclusive = weak or mixed curves; inactive = no such curve, though single readings can be large; an effect the other way counts as inactive or inconclusive.
Assays:
[1] = A CellTox Green Cytotoxicity Assay to monitor cytotoxicity in HEK293 cells - 32 hour (AID 1224881); also: nearly all actives have a fitted effect of over 40% in size; also: potency is read from the fitted curve at half-maximal effect
Summary of the method: (§1)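 Fluorescence intensity, read at 0, 8, 16, 24, 32 and 40 h of compound treatment, reflected dye binding to DNA of dead HEK293 cells; compounds (23 nL, DMSO) were added 5 h after plating cells with reagent.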

[2] = A CellTox Green Cytotoxicity Assay to monitor cytotoxicity in HepG2 cells - 0 hour (AID 1224882); also: nearly all actives have a fitted effect of over 35% in size
Summary of the method: (§2)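 Using 1536-well format, dye-containing HepG2 suspension was seeded, allowed 5 h at 37 C/5% CO2, dosed by pintool with compounds, positive and negative controls, and imaged for fluorescence across 40 h.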

[3] = A CellTox Green Cytotoxicity Assay to monitor cytotoxicity in HepG2 cells - 32 hour (AID 1224883); also: nearly all actives have a fitted effect of over 50% in size; also: potency is read from the fitted curve at half-maximal effect
Summary of the method: as §2

[4] = A CellTox Green Cytotoxicity Assay to monitor cytotoxicity in HEK293 cells - 8 hour (AID 1224884); also: nearly all actives have a fitted effect of over 35% in size
Summary of the method: as §1

[5] = qHTS RealTime-Glo MT Cell Viability Assay in HEK293 cells - 24 hour (AID 1224886); also: nearly all actives have a fitted effect of over 50% in size; also: potency is read from the fitted curve at half-maximal effect
Summary of the method: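 Viability tracked continuously by luminescence as live cells reduce a prosubstrate for NanoLuc; HEK293 cells preincubated 5 h, compound-treated at 37 C, and read at 0, 8, 16, 24, 32 and 40 h.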

[6] = qHTS RealTime-Glo MT Cell Viability Assay in HEK293 cells - 8 hour (AID 1224887); also: nearly all actives have a fitted effect of over 50% in size; also: potency is read from the fitted curve at half-maximal effect
Summary of the method: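 Viable HEK293 cells reduce a cell-permeant prosubstrate; the product diffuses out and is consumed by NanoLuc in the medium to give light. Compounds went in after a 5 h incubation and plates were read over the treatment course.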

[7] = A CellTox Green Cytotoxicity Assay to monitor cytotoxicity in HEK293 cells - 16 hour (AID 1224888); also: nearly all actives have a fitted effect of over 35% in size
Summary of the method: as §1

[8] = qHTS RealTime-Glo MT Cell Viability Assay in HepG2 cells - 0 hour (AID 1224889); also: nearly all actives have a fitted effect of over 50% in size
Summary of the method: (§3)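 Viability was tracked continuously by NanoLuc luminescence from prosubstrate reduced by living HepG2 cells, at successive time points over 40 h of compound exposure. Cells with reagent were preincubated 5 h at 37 °C before compound addition.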

[9] = A CellTox Green Cytotoxicity Assay to monitor cytotoxicity in HepG2 cells - 8 hour (AID 1224890); also: nearly all actives have a fitted effect of over 45% in size
Summary of the method: as §2

[10] = qHTS assay to identify small molecule antagonists of the estrogen receptor alpha (ER-alpha) signaling pathway using the BG1 cell line in the presence of 0.1 nM 17-beta-estradiol - cell viability counter screen (AID 1259241); also: nearly all actives have a fitted effect of over 40% in size
Summary of the method: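 Viability in VM7Luc4E2 cells after 22 hr compound exposure under 0.1 nM 17beta-estradiol stimulation, by CellTiter-Fluor.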

[11] = qHTS assay to identify small molecule antagonists of the androgen receptor (AR) signaling pathway using the MDA cell line in the presence of 0.5 nM R1881 - cell viability counter screen (AID 1259242); also: nearly all actives have a fitted effect of over 45% in size
Summary of the method: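 Viability of MDA-kb2 cells was multiplexed with the luciferase AR readout; after 16 hr with compounds and R1881 at 0.5 nM final, CellTiter-Fluor fluorescence was recorded.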

[12] = biological target: Androgen receptor (Homo sapiens) (UniProt P10275); assay: qHTS assay to identify small molecule antagonists of the androgen receptor (AR) signaling pathway using the MDA cell line in the presence of 0.5 nM R1881 (AID 1259243); also: nearly all actives have a fitted effect of over 50% in size
Androgen receptor (Homo sapiens), sequence (P10275 whole entry, looked up): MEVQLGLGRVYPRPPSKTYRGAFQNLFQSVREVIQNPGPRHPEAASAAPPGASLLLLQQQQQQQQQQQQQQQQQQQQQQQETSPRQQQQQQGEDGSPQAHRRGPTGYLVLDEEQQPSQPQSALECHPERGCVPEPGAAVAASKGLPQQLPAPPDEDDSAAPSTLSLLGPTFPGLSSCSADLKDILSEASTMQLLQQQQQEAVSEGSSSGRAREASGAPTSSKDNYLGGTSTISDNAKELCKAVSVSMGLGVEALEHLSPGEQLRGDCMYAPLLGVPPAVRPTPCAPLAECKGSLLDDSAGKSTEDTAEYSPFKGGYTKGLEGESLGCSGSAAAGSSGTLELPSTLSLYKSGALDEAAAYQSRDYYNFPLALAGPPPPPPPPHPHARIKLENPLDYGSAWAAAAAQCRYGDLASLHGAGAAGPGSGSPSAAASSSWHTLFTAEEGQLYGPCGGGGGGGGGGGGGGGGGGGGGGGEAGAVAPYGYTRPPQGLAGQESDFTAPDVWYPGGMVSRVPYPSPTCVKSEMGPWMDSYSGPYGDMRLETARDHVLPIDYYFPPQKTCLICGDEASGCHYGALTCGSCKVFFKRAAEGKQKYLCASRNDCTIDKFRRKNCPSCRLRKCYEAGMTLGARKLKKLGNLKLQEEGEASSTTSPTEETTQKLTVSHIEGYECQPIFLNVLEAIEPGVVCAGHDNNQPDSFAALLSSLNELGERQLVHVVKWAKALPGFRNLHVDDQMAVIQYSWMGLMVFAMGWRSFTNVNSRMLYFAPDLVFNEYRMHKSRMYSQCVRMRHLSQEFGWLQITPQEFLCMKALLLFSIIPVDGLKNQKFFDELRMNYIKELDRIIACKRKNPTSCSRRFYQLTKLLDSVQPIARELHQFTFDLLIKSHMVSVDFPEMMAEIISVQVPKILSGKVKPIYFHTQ
Summary of the method: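 Reporter cells cultured without CO2 receive test chemicals, then 0.5 nM R1881 final; after 16 hr at 37C, ONE-Glo is added and light output recorded.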

[13] = biological target: Estrogen receptor (Homo sapiens) (UniProt P03372); assay: qHTS assay to identify small molecule antagonists of the estrogen receptor alpha (ER-alpha) signaling pathway using the BG1 cell line in the presence of 0.1 nM 17-beta-estradiol (AID 1259244); also: nearly all actives have a fitted effect of over 50% in size
Estrogen receptor (Homo sapiens), sequence (P03372 whole entry, looked up): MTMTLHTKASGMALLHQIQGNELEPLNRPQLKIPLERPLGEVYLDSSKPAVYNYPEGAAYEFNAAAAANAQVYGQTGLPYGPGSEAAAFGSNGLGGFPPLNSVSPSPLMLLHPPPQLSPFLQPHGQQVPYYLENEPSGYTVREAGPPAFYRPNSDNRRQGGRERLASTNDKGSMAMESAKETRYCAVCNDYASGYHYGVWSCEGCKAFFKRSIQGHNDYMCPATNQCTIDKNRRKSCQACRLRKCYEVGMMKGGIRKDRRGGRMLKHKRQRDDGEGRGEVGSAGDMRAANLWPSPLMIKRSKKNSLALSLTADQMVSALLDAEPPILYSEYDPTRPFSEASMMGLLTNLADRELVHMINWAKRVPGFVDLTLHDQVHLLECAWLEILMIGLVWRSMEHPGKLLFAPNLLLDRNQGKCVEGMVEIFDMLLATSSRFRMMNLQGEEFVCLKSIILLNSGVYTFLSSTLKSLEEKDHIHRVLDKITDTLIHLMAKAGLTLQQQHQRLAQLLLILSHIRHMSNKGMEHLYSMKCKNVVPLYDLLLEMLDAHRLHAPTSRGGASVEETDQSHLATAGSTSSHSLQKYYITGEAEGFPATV
Summary of the method: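 Estradiol at 0.1 nM (final) stimulates the endogenous ER-alpha of VM7Luc4E2 cells carrying an ERE-driven luciferase; compounds are co-incubated 22 h at 37C and luciferase output quantified by luminescence.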

[14] = qHTS assay to identify small molecule HDAC inhibitors (AID 1259364);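 also: wild-type HCT-116 cells with endogenous class I/II HDAC activity; top concentration of the series differs between compounds; nearly all actives have a fitted effect of over 45% in size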
Summary of the method: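 Read-out: luminescence of HDAC-Glo I/II reagent, 30 min RT, reflecting class I/II deacetylase activity in whole HCT-116 cells pre-exposed 2 h to DMSO-dissolved compounds.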

[15] = qHTS assay to identify small molecule HDAC inhibitors - cell viability counter screen (AID 1259365)
Summary of the method: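 Cytotoxicity was gauged in wild-type HCT-116 cells after a brief 2hr treatment with DMSO-dissolved compounds at 37C and 5% CO2, using CellTiter-Glo luminescence developed for 30min at room temperature.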

[16] = qHTS assay to identify small molecule agonists of the sonic hedgehog signaling (Shh) pathway - cell viability counter screen (AID 1259366); also: nearly all actives have a fitted effect of over 50% in size; also: potency is read from the fitted curve at half-maximal effect
Summary of the method: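 Stable Gli1-Luc NIH/3T3 clone, 2,000 cells/well. Compound exposure 24hr at 37C. Read-out: CellTiter-Fluor fluorescence.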

[17] = qHTS assay to identify small molecule antagonists of the sonic hedgehog signaling (Shh) pathway - cell viability counter screen (AID 1259367); also: nearly all actives have a fitted effect of over 55% in size
Summary of the method: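 Using CellTiter-Fluor, viability of Gli1-Luc reporter 3T3 cells is read by fluorescence in the wells used for the Shh luciferase assay. Treatment lasts 23 hr with conditioned medium, then reagent 1 hr at 37C.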

[18] = qHTS RealTime-Glo MT Cell Viability Assay in HepG2 cells - 16 hour (AID 1224885); also: nearly all actives have a fitted effect of over 50% in size
Summary of the method: as §3

[19] = qHTS assay to identify small molecule agonists of the sonic hedgehog signaling (Shh) pathway (AID 1259368; calls by dose curve;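 also: NIH/3T3-derived 3T3Gli1-Luc cells carrying a stable Gli1-driven firefly luciferase reporter; series mostly up to about 92 µM; nearly all actives have a fitted effect of over 15% in size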)
Summary of the method: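 A Gli1 transcriptional response element controlled firefly luciferase in 3T3Gli1-Luc cells. Compounds and a positive control were added 4 hr after plating, and cells were incubated a further 24 hr at 37 C before luminescence detection.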

[20] = qHTS assay to identify small molecule phospholipidosis (PLD) inducers (AID 1259344; active = well fitted curve in the direction sought with a large enough effect; an effect the other way counts as inactive or inconclusive)
Summary of the method: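 Fluorescent phospholipid staining (LipidTOX Red) measured by automated microscopy in fixed HepG2 cells after 24 h treatment; nuclei counterstained with Hoechst 33342; amiodarone as reference inducer.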

Measured: Potency

BrCC(Br)c1ccccc1 (stereo unspecified)
not listed: [18] | [19] | [20]
inactive: all other assays above

NC(=O)c1ccc(N)nc1
not listed: [5] | [12] | [13] | [20]
inactive: all other assays above

CCOc1cc(C(C)(C)C)ccc1C1COC(c2c(F)cccc2F)=N1 (stereo unspecified)
not listed: [5] | [12] | [13] | [19] | [20]
inactive: all other assays above

O=[N+]([O-])c1ccc(Oc2ccc(C(F)(F)F)cc2[N+](=O)[O-])cc1
active: [5] 15.5 µM | [6] 19.5 µM
not listed: [12] | [16] | [18] | [19] | [20]
inactive: all other assays above

COc1ccc([N+](=O)[O-])cc1O
not listed: [18] | [20]
inactive: all other assays above

C=CC(=O)OCCCCOC(=O)C=C
active: [1] 43.6 µM | [3] 43.6 µM | [5] 34.7 µM | [16] 61.1 µM
not listed: [11] | [12] | [15] | [17] | [18] | [20]
inactive: all other assays above

CN(C)[C@@H]1C(=O)C(C(N)=O)=C(O)[C@@]2(O)C(=O)C3=C(O)c4c(O)ccc(Cl)c4[C@@](C)(O)[C@H]3C[C@@H]12
not listed: [5] | [12] | [13] | [16]
inactive: all other assays above

— PubChem BioAssay (Tox21)
